Screening data (PubChem BioAssay)
BRCA1 expr act: qHTS Assay to Identify Small Molecule Activators of BRCA1 Expression; MCF7-BRCA1-FFLuc reporter, luminescence, 48 h; response scale: scaled: vehicle 0%, 10 µM genistein 100%; Potency, µM (doses to about 46.1 µM), for the others: at the top dose activation, actives largely listed as activators; hit rate 1.1% among 380,000; AID 624202, 2012; also: nearly all actives have a fitted effect of over 80% in size
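MCF7-BRCA1-FFLuc, 2000 cells/well; 2 h attach, 37 °C/5% CO2; compound 48 h; luciferase substrate 15 min; luminescence end-point. Norm. to genistein 10 microM max activation and DMSO; concentration-response curves fitted.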
B2AR arrestin: qHTS assay of beta-arrestin-biased ligands of beta2-adrenergic receptor | Beta-2 adrenergic receptor (Homo sapiens), P07550 | beta-arrestin recruitment to beta2AR, cell-based reporter | Potency, µM (doses to about 46.1 µM), without a hit: at the top dose activation, actives largely listed as activators | hit rate 0.02% among 330,000 | AID 492947, 2010;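 also: 0% = DMSO controls and full agonism = EC100 isoproterenol or metaproterenol; nearly all actives have a fitted effect of over 65% in size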
Target sequence (P07550 whole entry, looked up): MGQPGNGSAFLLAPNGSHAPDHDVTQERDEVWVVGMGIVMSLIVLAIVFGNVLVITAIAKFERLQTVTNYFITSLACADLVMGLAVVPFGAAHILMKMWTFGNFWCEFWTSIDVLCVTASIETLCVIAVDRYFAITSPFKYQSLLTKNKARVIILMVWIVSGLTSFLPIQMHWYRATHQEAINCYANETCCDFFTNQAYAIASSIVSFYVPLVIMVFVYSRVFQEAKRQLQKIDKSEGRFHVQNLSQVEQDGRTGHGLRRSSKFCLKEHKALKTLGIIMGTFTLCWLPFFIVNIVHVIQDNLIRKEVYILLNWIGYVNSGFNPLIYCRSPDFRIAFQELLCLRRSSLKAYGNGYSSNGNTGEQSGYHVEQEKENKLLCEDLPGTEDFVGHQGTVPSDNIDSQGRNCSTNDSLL
ERG Ets-DNA blk: qHTS for Small Molecule Inhibitors of the ERG Ets/DNA interaction | fluorescence polarization, His-ERG Ets domain / labelled DNA | Transcriptional regulator ERG (Homo sapiens), P11308 | hit rate 0.028% among 370,000 | Potency, µM (series often up to 76.9 µM), for the others: at the top dose FP activity, negative = inhibition, actives largely listed as inhibitors | AID 624246, 2012; active = well fitted inhibition curve with a large enough effect in the polarisation, with a control signal flat; inconclusive = small, poorly fitted or top-dose-only effect, or effect the other way, or a change in a side signal; inactive = no such curve, though single readings can be large or run the other way; the % refers to the polarisation;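 also: polarization taken with two DNA probes labelled with fluorescein and Texas red; % of control where 0% means no effect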
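His-tagged ERG Ets domain (1 uM in the protein solution; 300mM KCl, 50mM Tris-HCl, 1mM EDTA, 1mM DTT, pH 7.5) received compound, then a probe mix of 5 nM fluorescein-DNA and 100nM Texas-615-DNA. Fluorescence polarization was read for both dyes.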
Mito fusion act: qHTS Assay for Small Molecule Inhibitors of Mitochondrial Division or Activators of Mitochondrial Fusion; S. cerevisiae fusion-defective mutant growth rescue, CellTiterGlo 48 h; hit rate 0.23% among 320,000; AID 485298, 2010; Potency, µM (highest dose often 46.1 µM), for inactives: top-dose growth rescue (activation), hits mostly activators; also: % of control where 0% means no effect; nearly all actives have a fitted effect of over 45% in size
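Growth-rescue viability read-out: after 48 h at the non-permissive 37C in glycerol/ethanol YPEG, yeast mitochondrial fusion mutants are measured by CellTiterGlo luminescence; compounds (23 nl pinned per well) restoring growth score as division inhibitors or fusion activators.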
Numbers without * were called inactive; ? = inconclusive; · = not tested or not shown. In the library only some 1.2% were active in any assay of this set; here they are far more common. Unless noted, calls follow the shape of the dose curve; as a rule, active = well fitted curve in the direction sought with a large enough effect; inconclusive = small, poorly fitted or top-dose-only effect, or another doubt; inactive = no such curve, though single readings can be large; an effect the other way counts as inactive or inconclusive. Potency is read from the fitted curve at half-maximal effect.

SMILES	BRCA1 expr act	B2AR arrestin	ERG Ets-DNA blk	Mito fusion act
COc1ccc(-n2nc(C(=O)NCC(=O)N3CCCCCC3)c3ccccc3c2=O)c(OC)c1	11.2µM*	-0.1%	15.5%	-0.6%
COc1ccc(OC(=O)c2c(C)nn(-c3ccccc3)c2C)cc1	?	0.1%	-12.5%	8.0%
COc1cc(OC)c(NC(=O)C(C)n2nc(-c3ccc(C)cc3)c3c(c2=O)CCCC3)cc1Cl (stereo not drawn)	-49.0%	·	-3.1%	·
Cc1csc(SCC(=O)Nc2nc3ccccc3s2)n1	2.82µM*	0.0%	-2.8%	-2.6%
CCc1ccc2occ(CC(=O)Nc3ccc(C)c(C)c3)c2c1	·	·	-1.4%	·
COc1ccccc1NC(=O)c1oc2ccccc2c1NC(=O)c1ccc(S(=O)(=O)N(C)C)cc1	·	·	1.8%	·
Cc1ccc(/C(N)=N/OC(=O)CSc2ccccc2)cc1	7.94µM*	-0.1%	12.2%	-0.4%
COc1ccc(-c2nnc(N(C)C(=O)c3ccno3)s2)cc1	5.01µM*	-0.1%	7.1%	-1.0%
CC1CCCC(NC(=O)/C=C/c2c(F)cccc2Cl)C1C (stereo not drawn)	11.2µM*	·	15.8%	·
Cc1ccc2c(CN(C)Cc3cccc(F)c3)cc(=O)oc2c1C	74.5%	-0.1%	40.8%	5.8%
O=c1c2c3c(sc2nc2n1N=C(c1cccs1)CS2)CCCC3	1.26µM*	0.2%	-1.2%	-1.2%
COc1cccc(NC(=O)c2cccc(C(=O)Nc3cccc(OC)c3)c2)c1	-2.7%	-1.4%	1.4%	-0.6%
CC(=O)Nc1ccc2nc3c(=O)[nH]c(=O)[nH]c3nc2c1	2.8%	·	-0.2%	·
CCCN(CCC)C(=O)Cn1c(=O)n(-c2cccc(C(F)(F)F)c2)c(=O)c2c(C)c(C)sc21	·	·	1.4%	·
COc1cc2c(cc1OC)C(C)N(C(=O)c1cc3c(s1)-c1ccccc1OC3)CC2 (stereo not drawn)	-22.4%	-0.6%	-4.8%	20µM*
CC(C(=O)NCc1ccccc1)n1ccc2cc(S(=O)(=O)N3CCCC3)ccc21 (stereo not drawn)	·	·	-4.1%	·
COc1cccc(C(=O)NCC(c2cccs2)N2CCc3ccccc32)c1 (stereo not drawn)	-32.5%	0.8%	-7.9%	15.8µM*
CC(=O)c1cc(C#N)c(SCC(=O)OC(C)(C)C)nc1C	5.62µM*	-0.5%	8.2%	17.6%
COc1cccc(NC(=O)Cn2cc(C(=O)c3ccco3)c3ccccc32)c1	·	·	1.1%	·
Cc1ccc(NC(=O)c2ccc3snnc3c2)cc1	54.6%	-1.5%	-2.0%	-0.2%
O=c1oc2ccc(Cl)cc2cc1-c1cn2c(n1)sc1ccccc12	·	·	1.6%	·
Cc1cc(C(=O)NCCC2=CCCCC2)no1	10µM*	0.1%	-4.6%	-5.3%
Cc1nnc(SCC(=O)N2c3ccccc3C(C)(c3ccccc3)CC2(C)C)s1 (stereo not drawn)	-74.3%	-0.6%	-1.5%	15.8µM*
COc1cccc2cc(CC(=O)c3ccc(C)cc3C)c(=O)oc12	11.2µM*	-0.4%	-6.6%	5.5%
Cc1ccc2c(CN(C)Cc3ccccc3)cc(=O)oc2c1C	?	-1.6%	35.5µM*	0.3%
SMILES	BRCA1 expr act	B2AR arrestin	ERG Ets-DNA blk	Mito fusion act
COc1cc(-c2nc(-c3ccccn3)no2)cc(OC)c1OC	7.94µM*	0.3%	·	-3.7%
O=[N+]([O-])c1cccc(-c2nnc(-c3ccc4c(c3)OCO4)o2)c1	2.51µM*	-2.6%	6.0%	-8.7%
O=C(CSc1cccc[n+]1[O-])Nc1cc2c(cc1Cl)C(=O)c1ccccc1C2=O	10µM*	8.4%	-2.4%	0.1%
Cn1cc(CCNC(=O)c2ccc3nc(Cc4ccccc4F)oc3c2)cn1	2.51µM*	0.0%	-6.1%	6.2%
O=C(COC(=O)COc1ccccc1[N+](=O)[O-])Nc1ccc2c(c1)OCO2	-15.1%	-0.7%	-5.6%	·
COc1cc(OC)c2c(=O)cc(-c3cccnc3)oc2c1	0.4%	-0.4%	-2.3%	-0.7%
COc1ccc2c(c1)CCc1c(C(=O)N3CCOCC3)noc1-2	2.82µM*	0.1%	0.1%	3.3%
COc1ccc(C2CC(c3cccs3)=NN2c2ccc(C=O)cc2)cc1 (stereo not drawn)	-33.2%	-0.7%	·	22.4µM*
Cc1ccc(OCc2cc(C(=O)NCCc3cccnc3)no2)cc1C	11.2µM*	0.4%	-16.1%	-0.7%
Cc1ccc2c(c1)-c1nc(-c3ccc4c(c3)NC(=O)CO4)cc(-c3ccc(Cl)cc3)c1CO2	10.3%	·	-0.1%	·
Cc1cc(-c2nnc(CCC(=O)N(C)CCc3ccccc3)o2)no1	18.8%	-0.6%	-7.9%	0.8%
CCc1cccc(NC(=O)c2cc3c(=O)[nH]c4ccccc4c3n2C)c1	·	·	9.8%	·
